Measured values as given in the supplement of paper PMC10849652.
Of roughly 8,800 targets only a part is listed; those with a hit were picked by preference. About 0.5% of all pairs of compound and target were hits. A number with no mark means an inactive call.

compound: C1=CC=C(C=C1)[C@H](COC2=CC3=C(C=C2)NC(=O)N3)NC(=O)C4=CC=CN(C4=O)CC5=CC(=C(C=C5)F)F; experiment: log2 fold change, soluble protein after heating vs DMSO (PISA); higher = thermal stabilisation; K562 lysate, 10 uM; active = over 0.2 and 3.5 SD of the protein, either way, in both replicates (recomputed)
Method in brief: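 Thermal stability, expressed as log-two fold change relative to solvent controls, is given from duplicates. Crude K562 extract in PBS pH 7.4 with 1 mM MgCl2, at 1 mg/mL protein, was treated with 10 μM compound for 30 min and heated in aliquots for 3 min across 48°C-58°C. After pooling, adjustment to 0.5% NP-40 at 4°C and centrifugation at 21,000xg for 90 min, supernatant protein was measured by TMTpro 16plex LC-MS/MS with channel sums equalised.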

Chain of UniProt O95071 (O95071 whole entry, looked up): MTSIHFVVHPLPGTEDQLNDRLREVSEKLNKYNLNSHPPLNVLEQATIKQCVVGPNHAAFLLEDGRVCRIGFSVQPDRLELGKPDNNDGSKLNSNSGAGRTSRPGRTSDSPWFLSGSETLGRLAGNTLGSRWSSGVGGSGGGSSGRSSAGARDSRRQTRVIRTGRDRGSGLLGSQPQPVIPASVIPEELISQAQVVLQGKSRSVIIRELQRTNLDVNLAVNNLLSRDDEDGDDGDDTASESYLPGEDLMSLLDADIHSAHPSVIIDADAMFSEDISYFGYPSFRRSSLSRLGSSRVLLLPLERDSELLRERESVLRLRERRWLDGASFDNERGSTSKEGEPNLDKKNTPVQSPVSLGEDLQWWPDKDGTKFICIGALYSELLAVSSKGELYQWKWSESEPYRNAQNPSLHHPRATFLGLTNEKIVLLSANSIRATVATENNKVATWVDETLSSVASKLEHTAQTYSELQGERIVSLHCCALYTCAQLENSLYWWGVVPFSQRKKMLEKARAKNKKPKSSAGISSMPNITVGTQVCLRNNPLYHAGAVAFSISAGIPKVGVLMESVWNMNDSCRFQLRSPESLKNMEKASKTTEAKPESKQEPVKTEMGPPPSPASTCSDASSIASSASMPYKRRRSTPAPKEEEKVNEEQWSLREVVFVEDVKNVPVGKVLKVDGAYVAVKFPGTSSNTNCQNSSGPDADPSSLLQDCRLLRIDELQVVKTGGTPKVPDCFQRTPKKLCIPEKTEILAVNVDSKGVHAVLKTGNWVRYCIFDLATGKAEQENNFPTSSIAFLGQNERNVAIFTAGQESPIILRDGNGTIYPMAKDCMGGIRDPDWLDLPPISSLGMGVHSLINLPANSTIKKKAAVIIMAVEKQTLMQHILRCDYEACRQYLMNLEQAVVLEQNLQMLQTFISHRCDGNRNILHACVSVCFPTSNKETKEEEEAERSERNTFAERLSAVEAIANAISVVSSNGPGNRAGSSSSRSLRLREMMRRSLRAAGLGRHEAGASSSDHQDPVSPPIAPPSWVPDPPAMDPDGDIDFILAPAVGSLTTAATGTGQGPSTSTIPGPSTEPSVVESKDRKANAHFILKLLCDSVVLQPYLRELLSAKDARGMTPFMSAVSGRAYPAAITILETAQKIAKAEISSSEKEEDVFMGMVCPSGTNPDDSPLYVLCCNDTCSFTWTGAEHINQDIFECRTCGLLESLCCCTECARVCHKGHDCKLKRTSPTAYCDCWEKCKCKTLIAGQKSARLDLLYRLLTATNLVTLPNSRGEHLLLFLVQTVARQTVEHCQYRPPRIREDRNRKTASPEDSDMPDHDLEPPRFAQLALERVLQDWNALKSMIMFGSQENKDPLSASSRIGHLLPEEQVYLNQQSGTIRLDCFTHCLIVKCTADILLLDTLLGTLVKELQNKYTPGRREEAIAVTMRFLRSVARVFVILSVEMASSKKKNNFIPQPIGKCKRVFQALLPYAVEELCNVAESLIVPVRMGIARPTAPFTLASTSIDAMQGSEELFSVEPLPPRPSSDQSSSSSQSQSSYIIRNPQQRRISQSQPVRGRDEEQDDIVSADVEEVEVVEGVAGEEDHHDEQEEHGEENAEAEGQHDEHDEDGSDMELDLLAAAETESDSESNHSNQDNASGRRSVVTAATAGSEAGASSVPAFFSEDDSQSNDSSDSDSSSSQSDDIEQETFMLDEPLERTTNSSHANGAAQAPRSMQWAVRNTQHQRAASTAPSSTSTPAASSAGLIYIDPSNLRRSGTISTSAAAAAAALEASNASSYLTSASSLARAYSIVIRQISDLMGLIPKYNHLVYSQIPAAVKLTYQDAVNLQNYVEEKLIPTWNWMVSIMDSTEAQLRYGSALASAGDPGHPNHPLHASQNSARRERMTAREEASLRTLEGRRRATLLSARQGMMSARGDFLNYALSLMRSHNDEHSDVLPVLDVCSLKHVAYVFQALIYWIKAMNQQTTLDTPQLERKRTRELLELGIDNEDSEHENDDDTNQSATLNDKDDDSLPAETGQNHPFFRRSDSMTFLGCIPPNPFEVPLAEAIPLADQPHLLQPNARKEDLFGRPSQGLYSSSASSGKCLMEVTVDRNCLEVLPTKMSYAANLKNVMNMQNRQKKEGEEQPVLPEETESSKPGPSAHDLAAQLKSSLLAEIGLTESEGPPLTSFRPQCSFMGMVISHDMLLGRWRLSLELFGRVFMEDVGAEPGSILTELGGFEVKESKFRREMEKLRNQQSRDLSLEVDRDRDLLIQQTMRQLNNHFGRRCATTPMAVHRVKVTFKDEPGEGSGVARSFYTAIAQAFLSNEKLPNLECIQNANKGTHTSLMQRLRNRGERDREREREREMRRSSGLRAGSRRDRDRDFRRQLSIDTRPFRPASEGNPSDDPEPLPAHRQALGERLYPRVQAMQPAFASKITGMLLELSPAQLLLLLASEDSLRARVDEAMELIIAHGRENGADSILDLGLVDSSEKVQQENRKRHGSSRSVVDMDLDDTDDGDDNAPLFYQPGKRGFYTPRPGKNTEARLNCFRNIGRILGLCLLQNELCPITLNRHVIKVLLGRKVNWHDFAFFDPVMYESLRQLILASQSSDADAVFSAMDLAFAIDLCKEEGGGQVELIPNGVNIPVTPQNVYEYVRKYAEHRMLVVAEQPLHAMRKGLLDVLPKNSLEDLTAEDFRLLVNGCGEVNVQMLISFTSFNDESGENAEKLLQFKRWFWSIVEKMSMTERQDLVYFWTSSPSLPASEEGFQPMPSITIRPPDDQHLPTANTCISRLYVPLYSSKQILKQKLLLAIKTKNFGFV
Chain of UniProt Q9BZV1 (Q9BZV1 whole entry, looked up): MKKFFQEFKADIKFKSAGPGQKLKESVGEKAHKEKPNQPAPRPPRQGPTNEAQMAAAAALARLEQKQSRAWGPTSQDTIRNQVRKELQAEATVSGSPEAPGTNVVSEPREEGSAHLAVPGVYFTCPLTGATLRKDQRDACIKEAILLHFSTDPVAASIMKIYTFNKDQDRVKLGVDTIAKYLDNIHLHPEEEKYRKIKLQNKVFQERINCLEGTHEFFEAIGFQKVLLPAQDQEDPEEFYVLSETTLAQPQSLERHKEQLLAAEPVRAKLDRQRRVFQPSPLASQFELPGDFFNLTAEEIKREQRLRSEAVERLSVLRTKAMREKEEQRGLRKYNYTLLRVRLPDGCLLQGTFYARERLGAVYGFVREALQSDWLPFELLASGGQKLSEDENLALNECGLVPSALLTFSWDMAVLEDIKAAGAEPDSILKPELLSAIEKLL
Chain of UniProt O43156 (O43156 whole entry, looked up): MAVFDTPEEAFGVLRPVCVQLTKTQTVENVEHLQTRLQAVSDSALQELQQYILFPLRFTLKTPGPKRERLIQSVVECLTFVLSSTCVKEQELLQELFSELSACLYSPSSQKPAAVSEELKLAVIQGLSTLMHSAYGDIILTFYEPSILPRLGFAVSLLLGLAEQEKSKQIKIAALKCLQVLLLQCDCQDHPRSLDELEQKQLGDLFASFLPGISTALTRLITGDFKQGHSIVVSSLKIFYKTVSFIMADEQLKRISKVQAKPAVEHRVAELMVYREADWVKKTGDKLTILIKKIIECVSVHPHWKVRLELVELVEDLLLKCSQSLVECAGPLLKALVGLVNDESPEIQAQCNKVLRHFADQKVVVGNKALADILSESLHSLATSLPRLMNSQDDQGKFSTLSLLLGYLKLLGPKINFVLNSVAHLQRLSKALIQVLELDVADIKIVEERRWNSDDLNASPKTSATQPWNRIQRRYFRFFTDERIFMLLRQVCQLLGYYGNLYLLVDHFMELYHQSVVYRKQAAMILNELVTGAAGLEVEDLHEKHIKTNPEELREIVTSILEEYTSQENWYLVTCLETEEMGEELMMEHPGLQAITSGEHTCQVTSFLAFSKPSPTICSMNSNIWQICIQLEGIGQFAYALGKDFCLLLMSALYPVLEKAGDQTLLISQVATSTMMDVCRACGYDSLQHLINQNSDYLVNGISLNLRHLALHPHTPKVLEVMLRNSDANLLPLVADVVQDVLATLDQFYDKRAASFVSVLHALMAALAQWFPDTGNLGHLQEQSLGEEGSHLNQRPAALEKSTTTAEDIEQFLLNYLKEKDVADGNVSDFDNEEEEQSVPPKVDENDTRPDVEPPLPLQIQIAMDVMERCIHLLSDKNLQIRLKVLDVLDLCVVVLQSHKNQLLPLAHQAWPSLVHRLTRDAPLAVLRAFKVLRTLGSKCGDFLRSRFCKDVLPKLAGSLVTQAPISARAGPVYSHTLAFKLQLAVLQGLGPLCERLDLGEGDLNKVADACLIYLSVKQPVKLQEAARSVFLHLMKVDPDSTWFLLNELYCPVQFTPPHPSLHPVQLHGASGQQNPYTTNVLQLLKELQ
Chain of UniProt Q13509 (Q13509 whole entry, looked up): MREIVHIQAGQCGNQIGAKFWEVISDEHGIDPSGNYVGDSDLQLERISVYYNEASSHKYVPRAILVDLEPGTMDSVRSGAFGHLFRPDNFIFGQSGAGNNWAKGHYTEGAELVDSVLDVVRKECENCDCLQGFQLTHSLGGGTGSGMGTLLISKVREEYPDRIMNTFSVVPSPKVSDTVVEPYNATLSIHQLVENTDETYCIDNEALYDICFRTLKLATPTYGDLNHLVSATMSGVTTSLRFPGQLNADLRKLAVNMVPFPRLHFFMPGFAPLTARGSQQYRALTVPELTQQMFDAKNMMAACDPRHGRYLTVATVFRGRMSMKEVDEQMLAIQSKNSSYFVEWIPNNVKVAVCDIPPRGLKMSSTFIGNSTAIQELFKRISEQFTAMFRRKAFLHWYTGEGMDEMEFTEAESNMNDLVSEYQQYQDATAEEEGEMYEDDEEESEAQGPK
Chain of UniProt P06753 (P06753 whole entry, looked up): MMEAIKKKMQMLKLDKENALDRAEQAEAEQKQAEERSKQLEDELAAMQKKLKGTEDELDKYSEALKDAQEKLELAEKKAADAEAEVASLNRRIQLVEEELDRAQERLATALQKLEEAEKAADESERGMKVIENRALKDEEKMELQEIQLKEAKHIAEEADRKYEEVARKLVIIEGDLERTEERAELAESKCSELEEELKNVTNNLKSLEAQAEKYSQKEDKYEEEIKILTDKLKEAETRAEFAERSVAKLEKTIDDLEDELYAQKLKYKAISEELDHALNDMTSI

| Target | log2 fold change |
| --- | --- |
| UBR4 (UniProt Q5T4S7) | -0.012 |
| THEMIS2 (UniProt Q5TEJ8) | 0.046 |
| TOPBP1 (UniProt Q92547) | 0.012 |
| TJP1 (UniProt G3V1L9) | -0.025 |
| TJP1 isoform 2 (UniProt Q07157) | 0.048 |
| TRIM65 (UniProt Q6PJ69) | 0.051 |
| TUBB3 (UniProt Q13509) | 0.014 |
| TTI2 (UniProt Q6NXR4) | -0.044 |
| TXNIP (UniProt Q9H3M7) | 0.056 |
| TBC1D2B (UniProt Q9UPU7) | -0.024 |
| UBXN6 (UniProt Q9BZV1) | -0.03 |
| TYMS (UniProt P04818) | -0.005 |
| UBR5 (UniProt O95071) | -0.011 |
| TMEM199 (UniProt Q8N511) | 0.005 |
| TPM3 isoform 2 (UniProt P06753) | -0.02 |
| TTI1 (UniProt O43156) | -0.004 |
| TCAF2 (UniProt A6NFQ2) | 0.159 |
